The source of these data is ChEMBL document CHEMBL2218924, “A broad activity screen in support of a chemogenomic map for kinase signalling research and drug discovery” (Biochem J, 2013).

Experiment [1] has as its target BDNF/NT-3 growth factors receptor (Homo sapiens) (UniProt Q16620). The following applies: at 10 µM.
The target in experiment [2] is T1, Tyrosine-protein kinase TXK (Homo sapiens) (UniProt P42681).
T1 sequence (whole entry): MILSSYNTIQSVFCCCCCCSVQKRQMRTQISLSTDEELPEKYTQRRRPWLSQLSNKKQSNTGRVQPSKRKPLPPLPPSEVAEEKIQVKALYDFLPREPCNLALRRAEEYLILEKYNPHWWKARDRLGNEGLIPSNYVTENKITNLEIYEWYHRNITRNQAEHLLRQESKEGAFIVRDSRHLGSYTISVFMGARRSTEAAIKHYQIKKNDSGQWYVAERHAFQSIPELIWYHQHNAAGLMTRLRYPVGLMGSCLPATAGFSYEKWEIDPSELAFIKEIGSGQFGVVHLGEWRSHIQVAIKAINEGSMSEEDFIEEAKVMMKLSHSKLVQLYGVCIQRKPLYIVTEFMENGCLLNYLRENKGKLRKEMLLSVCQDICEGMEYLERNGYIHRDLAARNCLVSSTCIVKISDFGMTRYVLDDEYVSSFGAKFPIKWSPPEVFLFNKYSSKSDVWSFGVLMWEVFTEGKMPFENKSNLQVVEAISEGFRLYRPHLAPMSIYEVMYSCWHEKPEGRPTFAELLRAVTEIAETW
The settings on record: at 1 µM.

Experiment [3] addresses T1, Tyrosine-protein kinase TXK (Homo sapiens). The following applies: at 10 µM.
Experiment [4] concerns the target T2, Serine/threonine-protein kinase ULK2 (Homo sapiens) (UniProt Q8IYT8).
T2 sequence (whole entry): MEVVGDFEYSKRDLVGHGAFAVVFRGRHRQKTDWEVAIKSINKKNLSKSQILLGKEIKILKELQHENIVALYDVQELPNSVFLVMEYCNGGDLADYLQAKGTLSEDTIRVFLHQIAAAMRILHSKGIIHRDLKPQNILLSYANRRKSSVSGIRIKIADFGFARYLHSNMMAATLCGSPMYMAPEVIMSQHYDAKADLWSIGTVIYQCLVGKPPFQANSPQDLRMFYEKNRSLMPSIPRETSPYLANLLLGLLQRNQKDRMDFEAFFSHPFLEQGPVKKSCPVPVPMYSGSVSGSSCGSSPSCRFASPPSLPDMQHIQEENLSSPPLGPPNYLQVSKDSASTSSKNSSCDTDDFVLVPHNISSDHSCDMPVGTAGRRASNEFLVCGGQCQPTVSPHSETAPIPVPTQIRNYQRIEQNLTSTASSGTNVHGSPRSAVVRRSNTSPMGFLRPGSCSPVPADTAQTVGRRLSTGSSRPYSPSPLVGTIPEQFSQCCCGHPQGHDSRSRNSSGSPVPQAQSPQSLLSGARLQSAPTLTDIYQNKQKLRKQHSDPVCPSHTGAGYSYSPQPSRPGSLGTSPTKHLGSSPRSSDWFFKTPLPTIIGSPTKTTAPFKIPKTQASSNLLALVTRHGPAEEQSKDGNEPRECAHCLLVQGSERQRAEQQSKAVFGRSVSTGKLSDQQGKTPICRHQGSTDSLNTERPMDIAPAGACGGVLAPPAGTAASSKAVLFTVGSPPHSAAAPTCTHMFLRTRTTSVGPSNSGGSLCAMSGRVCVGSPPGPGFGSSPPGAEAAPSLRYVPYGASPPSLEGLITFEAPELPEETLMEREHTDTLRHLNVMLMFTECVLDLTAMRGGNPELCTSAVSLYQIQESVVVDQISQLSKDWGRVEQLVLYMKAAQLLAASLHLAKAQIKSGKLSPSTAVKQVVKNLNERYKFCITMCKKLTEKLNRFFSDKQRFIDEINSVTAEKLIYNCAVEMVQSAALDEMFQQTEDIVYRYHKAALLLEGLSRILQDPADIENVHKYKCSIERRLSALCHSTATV
The settings on record: at 1 µM.

Experiment [5] deals with T2, Serine/threonine-protein kinase ULK2 (Homo sapiens). The following applies: at 10 µM.
The target of experiment [6] is T3, Serine/threonine-protein kinase ULK3 (Homo sapiens) (UniProt Q6PHR2).
T3 sequence (whole entry): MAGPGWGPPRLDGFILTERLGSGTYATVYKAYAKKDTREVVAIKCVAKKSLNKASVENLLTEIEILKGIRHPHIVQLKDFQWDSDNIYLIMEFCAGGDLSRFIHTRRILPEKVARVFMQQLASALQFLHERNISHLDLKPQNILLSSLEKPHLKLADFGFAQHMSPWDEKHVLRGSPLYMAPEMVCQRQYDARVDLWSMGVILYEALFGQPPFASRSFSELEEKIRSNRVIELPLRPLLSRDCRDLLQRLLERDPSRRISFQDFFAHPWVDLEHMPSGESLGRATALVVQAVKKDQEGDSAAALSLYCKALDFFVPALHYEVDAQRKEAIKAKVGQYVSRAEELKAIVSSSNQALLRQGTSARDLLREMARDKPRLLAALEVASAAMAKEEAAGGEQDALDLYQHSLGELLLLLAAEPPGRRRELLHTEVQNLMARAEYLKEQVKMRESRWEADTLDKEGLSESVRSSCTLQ
The following applies: at 1 µM.

Experiment [7] has as its target T3, Serine/threonine-protein kinase ULK3 (Homo sapiens). The following applies: at 10 µM.
Experiment [8] deals with Serine/threonine-protein kinase VRK2 (Homo sapiens) (UniProt Q86Y07). The settings on record: at 1 µM.
Serine/threonine-protein kinase VRK2 (Homo sapiens), sequence (Q86Y07 whole entry): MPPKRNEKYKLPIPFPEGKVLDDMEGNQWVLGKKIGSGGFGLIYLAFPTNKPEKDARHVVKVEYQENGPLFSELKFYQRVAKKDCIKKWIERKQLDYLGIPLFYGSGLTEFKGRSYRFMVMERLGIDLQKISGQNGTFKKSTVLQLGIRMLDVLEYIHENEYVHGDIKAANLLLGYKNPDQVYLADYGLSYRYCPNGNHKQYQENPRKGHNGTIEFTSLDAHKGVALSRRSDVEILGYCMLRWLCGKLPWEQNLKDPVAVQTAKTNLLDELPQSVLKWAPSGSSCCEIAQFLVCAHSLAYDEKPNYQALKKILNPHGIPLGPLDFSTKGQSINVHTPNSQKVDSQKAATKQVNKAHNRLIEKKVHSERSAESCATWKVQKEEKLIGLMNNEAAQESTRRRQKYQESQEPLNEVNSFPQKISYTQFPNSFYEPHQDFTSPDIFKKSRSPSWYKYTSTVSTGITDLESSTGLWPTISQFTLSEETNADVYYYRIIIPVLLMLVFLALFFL
The target is the same in experiment [9]. The settings on record: at 10 µM.
For experiment [10], the target named is Serine/threonine-protein kinase WNK2 (Homo sapiens) (UniProt Q9Y3S1). The settings on record: at 1 µM.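 Note: residual WNK2 kinase activity expressed as percent of uninhibited control, assayed in MOPS buffer at pH 7.0 containing EDTA.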
Serine/threonine-protein kinase WNK2 (Homo sapiens), sequence (Q9Y3S1 whole entry): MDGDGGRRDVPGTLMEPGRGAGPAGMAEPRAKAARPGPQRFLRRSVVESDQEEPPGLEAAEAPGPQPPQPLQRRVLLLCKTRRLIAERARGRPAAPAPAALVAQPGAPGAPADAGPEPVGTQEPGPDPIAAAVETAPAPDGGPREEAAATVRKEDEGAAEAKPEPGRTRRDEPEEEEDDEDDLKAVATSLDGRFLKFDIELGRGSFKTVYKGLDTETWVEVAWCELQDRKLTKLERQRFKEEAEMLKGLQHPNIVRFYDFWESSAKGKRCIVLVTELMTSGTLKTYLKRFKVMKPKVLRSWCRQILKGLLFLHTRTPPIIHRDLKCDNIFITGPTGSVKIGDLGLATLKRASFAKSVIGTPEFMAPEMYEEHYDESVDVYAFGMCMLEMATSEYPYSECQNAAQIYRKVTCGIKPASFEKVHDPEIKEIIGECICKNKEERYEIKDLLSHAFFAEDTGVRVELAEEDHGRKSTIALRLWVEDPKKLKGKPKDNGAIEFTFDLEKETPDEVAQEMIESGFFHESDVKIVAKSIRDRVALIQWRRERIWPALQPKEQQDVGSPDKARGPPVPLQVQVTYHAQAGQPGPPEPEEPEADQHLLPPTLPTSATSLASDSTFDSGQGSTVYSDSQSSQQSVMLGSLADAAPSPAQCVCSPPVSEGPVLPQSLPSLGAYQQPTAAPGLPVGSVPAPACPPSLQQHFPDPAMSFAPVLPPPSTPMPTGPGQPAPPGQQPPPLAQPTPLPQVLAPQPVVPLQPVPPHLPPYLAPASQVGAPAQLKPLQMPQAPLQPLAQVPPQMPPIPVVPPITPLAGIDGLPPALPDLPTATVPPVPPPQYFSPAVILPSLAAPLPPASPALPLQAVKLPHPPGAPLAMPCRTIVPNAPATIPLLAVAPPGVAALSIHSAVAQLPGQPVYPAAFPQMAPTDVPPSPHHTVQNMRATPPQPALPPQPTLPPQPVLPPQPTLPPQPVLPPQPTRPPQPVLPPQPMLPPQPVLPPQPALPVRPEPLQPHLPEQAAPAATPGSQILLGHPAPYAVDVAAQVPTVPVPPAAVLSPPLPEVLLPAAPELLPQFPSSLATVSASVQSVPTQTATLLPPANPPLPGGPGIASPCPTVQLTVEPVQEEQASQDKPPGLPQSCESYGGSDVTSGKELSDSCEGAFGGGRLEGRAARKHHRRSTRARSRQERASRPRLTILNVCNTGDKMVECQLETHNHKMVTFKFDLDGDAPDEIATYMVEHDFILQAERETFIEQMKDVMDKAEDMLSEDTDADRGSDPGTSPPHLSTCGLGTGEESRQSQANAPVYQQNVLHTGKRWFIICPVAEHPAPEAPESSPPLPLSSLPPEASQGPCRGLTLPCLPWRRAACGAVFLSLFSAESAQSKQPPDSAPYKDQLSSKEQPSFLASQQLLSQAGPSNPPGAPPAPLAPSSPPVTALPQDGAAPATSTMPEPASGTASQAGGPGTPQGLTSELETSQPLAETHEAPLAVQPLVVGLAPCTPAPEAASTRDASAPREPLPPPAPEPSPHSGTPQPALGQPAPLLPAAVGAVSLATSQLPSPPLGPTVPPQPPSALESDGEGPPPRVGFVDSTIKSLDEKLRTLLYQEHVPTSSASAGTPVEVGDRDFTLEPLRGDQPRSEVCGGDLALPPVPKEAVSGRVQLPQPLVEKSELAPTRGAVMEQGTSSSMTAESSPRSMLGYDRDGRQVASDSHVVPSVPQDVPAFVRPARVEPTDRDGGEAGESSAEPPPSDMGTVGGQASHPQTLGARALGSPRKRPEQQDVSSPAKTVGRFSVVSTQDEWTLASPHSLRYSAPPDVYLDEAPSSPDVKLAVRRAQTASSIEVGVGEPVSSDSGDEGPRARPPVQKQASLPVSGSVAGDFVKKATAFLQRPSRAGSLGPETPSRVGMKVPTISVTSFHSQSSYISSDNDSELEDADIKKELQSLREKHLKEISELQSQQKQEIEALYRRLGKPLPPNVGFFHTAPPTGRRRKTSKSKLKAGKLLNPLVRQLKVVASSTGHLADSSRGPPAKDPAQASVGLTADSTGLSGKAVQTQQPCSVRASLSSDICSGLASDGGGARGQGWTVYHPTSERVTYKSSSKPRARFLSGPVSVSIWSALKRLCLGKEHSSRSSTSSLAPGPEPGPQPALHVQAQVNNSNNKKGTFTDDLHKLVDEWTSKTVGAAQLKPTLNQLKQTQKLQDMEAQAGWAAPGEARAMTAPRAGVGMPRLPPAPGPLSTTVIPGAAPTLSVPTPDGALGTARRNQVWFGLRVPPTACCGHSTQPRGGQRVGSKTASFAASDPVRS

BDNF/NT-3 growth factors receptor (Homo sapiens), sequence (Q16620 32-822 limits assumed): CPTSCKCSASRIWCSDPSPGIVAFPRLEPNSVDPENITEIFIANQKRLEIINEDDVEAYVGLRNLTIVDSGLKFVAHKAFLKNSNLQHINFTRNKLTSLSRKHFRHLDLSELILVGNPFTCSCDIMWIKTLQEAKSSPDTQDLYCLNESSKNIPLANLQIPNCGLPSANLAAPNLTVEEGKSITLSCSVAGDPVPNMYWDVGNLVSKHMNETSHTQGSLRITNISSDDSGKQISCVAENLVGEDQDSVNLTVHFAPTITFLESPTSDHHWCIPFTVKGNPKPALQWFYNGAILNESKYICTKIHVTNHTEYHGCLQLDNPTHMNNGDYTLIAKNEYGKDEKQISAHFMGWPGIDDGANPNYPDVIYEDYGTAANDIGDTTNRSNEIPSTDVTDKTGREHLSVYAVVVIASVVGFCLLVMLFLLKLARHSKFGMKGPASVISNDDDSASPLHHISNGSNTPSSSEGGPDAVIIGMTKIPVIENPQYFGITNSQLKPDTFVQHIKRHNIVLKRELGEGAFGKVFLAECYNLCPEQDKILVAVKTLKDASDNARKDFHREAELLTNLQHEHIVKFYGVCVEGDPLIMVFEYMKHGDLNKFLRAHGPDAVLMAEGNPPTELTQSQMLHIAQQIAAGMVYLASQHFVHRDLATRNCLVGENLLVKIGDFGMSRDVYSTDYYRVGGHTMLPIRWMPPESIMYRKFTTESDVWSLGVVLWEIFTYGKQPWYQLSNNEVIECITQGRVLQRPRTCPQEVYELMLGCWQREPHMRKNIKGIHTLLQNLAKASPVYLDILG

Regarding `O=c1cc(-c2cccc3c2Sc2ccccc2S3)oc(N2CCOCC2)c1`, the residual activity – broadly, the signal under treatment as a percentage of the control signal – was found to be 76% in experiment [1]; 91% in [2]; 91% in experiment [3]; 107% in experiment [4]; 101% in experiment [5]; 94% in experiment [6]. Moreover, the residual activity in [7] was 96%; in experiment [8], 97% (inactive); in experiment [9], 97%; in experiment [10], 103% (inactive).
Consider `O=C(Nc1cccc(Nc2cc(Nc3cccc(C(F)(F)F)c3)ncn2)c1)C1CC1`, for which the residual activity in experiment [1] was 37%; in experiment [2], 109%; in experiment [3], 69%; in experiment [4], 103%; in experiment [5], 103%; in [6], 110%. Besides, the residual activity in experiment [7] was 94%; in experiment [8] it was 107% (inactive); in experiment [9], 77%; in experiment [10], 103% (inactive).
Consider `Cc1ccc(NC2=CC(=O)c3sc(C)nc3C2=O)cc1`, for which the residual activity in experiment [1] worked out at 93%; in experiment [2] it was 80%; in [3], 83%; in experiment [4], 101%; in experiment [5] it was 100%; in experiment [6], 96%. For the same compound, the residual activity in experiment [7] was 100%; in experiment [8], 89% (inactive); in experiment [9] it was 88%; in experiment [10] it was 88% (inactive).
Take `NC(=O)c1ccc2[nH]c(-c3ccc(Oc4ccc(Cl)cc4)cc3)nc2c1`: the residual activity in experiment [1] was found to be 101%; in experiment [2] it was 96%; in [3] it was 92%; in experiment [4], 97%; in [5], 93%; in experiment [6], 90%. For the same compound, the residual activity in experiment [7] was 87%; in experiment [8], 88% (inactive); in experiment [9], 82%; in experiment [10], 90% (inactive).
Regarding `N#C/C(=C(\N)Sc1ccc(N)cc1)c1ccccc1C(F)(F)F`, the residual activity came out at 72% in experiment [1]; 74% in experiment [2]; 86% in [3]; 119% in experiment [4]; 107% in experiment [5]; 95% in experiment [6]. Further, the residual activity in experiment [7] was 94%; in experiment [8], 101% (inactive); in experiment [9], 95%; in experiment [10] it was 101% (inactive).
For `Cc1cc2ncc(-c3ccccc3)nc2cc1C`, the residual activity in experiment [1] stood at 53%; in experiment [2], 90%; in experiment [3], 84%; in experiment [4], 104%; in experiment [5] it was 88%; in experiment [6], 107%. The residual activity in experiment [7] is 96%; in experiment [8], 105% (inactive); in experiment [9] it was 96%; in experiment [10], 99% (inactive).
As for `Oc1ccc(Nc2nc(-c3ccc(Cl)cc3)cs2)cc1`, the residual activity in [1] was found to be 78%; in [2] it was 97%; in experiment [3], 79%; in experiment [4], 118%; in experiment [5], 105%; in experiment [6], 96%. The residual activity in experiment [7] was 102%; in [8], 98% (inactive); in experiment [9], 102%; in experiment [10], 117% (inactive).
As for `N#CCCc1ccc2c(c1)-c1[nH]c3ccc([N+](=O)[O-])cc3c1CC(=O)N2`, the residual activity in experiment [1] was determined as 65%; in experiment [2], 26%; in [3], 9%; in experiment [4], 47%; in [5] it was 21%; in [6] it was 33%. Besides, the residual activity in experiment [7] is 6%.
In the case of `CN(C)c1ccc(/C=C2\C(=O)Nc3ccccc32)cc1`, the residual activity is 5% in experiment [1]; 108% in experiment [2]; 69% in experiment [3]; 107% in [4]; 70% in experiment [5]; 100% in [6]. In addition, the residual activity in experiment [7] was 49%; in experiment [8], 113% (inactive); in experiment [9], 87%; in experiment [10], 110% (inactive).
For `CC[n+]1c(/C=C/N(C)c2ccccc2)n(-c2ccccc2)c2ccc(-c3nc4ccccc4s3)cc21`, the residual activity is 61% in experiment [1]; 83% in experiment [2]; 51% in [3]; 110% in experiment [4]; 104% in experiment [5]; 112% in experiment [6]. Besides, the residual activity in [7] was 97%; in [8] it was 110% (inactive); in experiment [9] it was 99%; in experiment [10] it was 96% (inactive).
As to `Cn1cnc2cc3c(Nc4cccc(Br)c4)ncnc3cc21`, the residual activity in experiment [1] came to 68%; in experiment [2], 89%; in experiment [3] it was 60%; in experiment [4], 106%; in [5], 99%; in experiment [6], 112%. For the same compound, the residual activity in experiment [7] was 74%; in [8], 98% (inactive); in experiment [9], 95%; in experiment [10], 105% (inactive).
`COc1ccc(OC)c2c(=S)c3ccccc3[nH]c12`: the residual activity in [1] was 92%; in experiment [2], 84%; in [3], 86%; in experiment [4], 100%; in experiment [5] it was 102%; in experiment [6], 86%. Besides, the residual activity in experiment [7] is 101%; in experiment [8], 91% (inactive); in experiment [9], 86%; in experiment [10], 86% (inactive).
As for `COc1ccc(C(=O)Nc2sc3c(c2C(N)=O)CCCC3)cc1OC`, the residual activity in [1] amounted to 71%; in [2] it was 93%; in experiment [3] it was 73%; in [4], 102%; in [5] it was 92%; in experiment [6], 99%. Further, the residual activity in experiment [7] was 84%; in experiment [8], 107% (inactive); in experiment [9] it was 85%; in [10], 104% (inactive).
With `O=C1NC(=O)/C(=C\c2ccc3nccnc3c2)S1`, the residual activity in experiment [1] is 94%; in experiment [2] it was 100%; in [3], 93%; in [4], 104%; in experiment [5], 82%; in experiment [6], 99%. Further, the residual activity was 63% in experiment [7], 93% (inactive) in experiment [8], 92% in [9] and 82% (inactive) in experiment [10].
In the case of `Nc1n[nH]c2nnc(-c3c(-c4ccccc4)nn4ccccc34)cc12`, the residual activity came out at 52% in experiment [1]; 77% in experiment [2]; 60% in experiment [3]; 95% in [4]; 96% in [5]; 92% in experiment [6]. Also, the residual activity is 87% in experiment [7], 89% (inactive) in [8], 68% in [9] and 88% (inactive) in experiment [10].
Turning to `c1ccc2c(-c3ccncc3)c[nH]c2c1`, the residual activity worked out at 110% in experiment [1]; 109% in [2]; 97% in experiment [3]; 104% in [4]; 97% in experiment [5]; 104% in experiment [6]. Besides, the residual activity was 82% in experiment [7], 101% (inactive) in [8], 88% in experiment [9] and 107% (inactive) in experiment [10].
Regarding `O=C1NC(=O)c2c1c1c3ccccc3[nH]c1c1[nH]c3cc(Br)ccc3c21`, the residual activity in experiment [1] came out at 42%; in experiment [2] it was 89%; in experiment [3], 72%; in [4] it was 108%; in experiment [5], 95%; in experiment [6], 88%. The residual activity in experiment [7] is 86%; in experiment [8], 95% (inactive); in [9] it was 90%; in [10] it was 96% (inactive).
